FLuc counter: counter-screen for miR-21 project: firefly luciferase inhibitors or activators; 6.9% of 360,000 active; Potency, µM (titrated, usually from 57.5 µM), for the others: top-dose activity change, negative = inhibition, actives largely listed as inhibitors; purified FLuc, Km substrates, luminescence inhibition; P08659;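 also: plate controls were vehicle for no effect and reference inhibitor for full effect; nearly all actives have a fitted effect of over 55% in size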
Target sequence (P08659 whole entry, looked up): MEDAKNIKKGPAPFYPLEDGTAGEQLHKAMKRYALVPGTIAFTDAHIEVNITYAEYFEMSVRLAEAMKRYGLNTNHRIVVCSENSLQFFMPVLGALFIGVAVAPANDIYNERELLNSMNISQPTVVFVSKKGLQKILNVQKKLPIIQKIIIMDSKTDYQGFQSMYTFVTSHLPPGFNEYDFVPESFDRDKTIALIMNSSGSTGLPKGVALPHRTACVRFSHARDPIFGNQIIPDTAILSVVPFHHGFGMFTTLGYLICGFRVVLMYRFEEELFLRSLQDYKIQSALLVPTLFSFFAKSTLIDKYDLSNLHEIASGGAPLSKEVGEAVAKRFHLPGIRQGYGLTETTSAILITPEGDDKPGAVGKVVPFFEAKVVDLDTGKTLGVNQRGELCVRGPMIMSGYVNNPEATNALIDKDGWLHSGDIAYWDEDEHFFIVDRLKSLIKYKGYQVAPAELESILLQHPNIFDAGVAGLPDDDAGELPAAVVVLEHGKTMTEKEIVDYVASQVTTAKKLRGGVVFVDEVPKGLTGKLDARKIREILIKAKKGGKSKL
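Biochemical qHTS of compounds, final roughly 60 µM downward over six points, against 10 nM purified firefly luciferase using Km concentrations of substrates (10 uM D-luciferin, 10 uM ATP) in Tris acetate pH 7.5 buffer; luminescence output.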
Rab9 prom act: activators of Rab9 promoter | Huh7 Rab9 promoter-luciferase reporter, luminescence, 24 h | Potency, µM (titrated, usually from 9.22 µM), inactives show at the highest dose activation, negative = inhibition, most hits filed as activators | 2.8% of 320,000 active | AID 485297; also: % of control where 0% means no effect; nearly all actives have a fitted effect of over 60% in size
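Huh7 cells stably carrying Rab9 promoter–luciferase reporter, plated 1500 cells/well, compound added after 2 h and incubated 24 h at 37 °C; luciferase luminescence then read after 10 min with detection reagent.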
ELG1 genotoxic: genotoxicity induction in ELG1-luciferase HEK293T cells; HEK293T ELG1-luciferase reporter, luminescence, 16 h; Potency, µM (top dose mostly 46 µM), inactives show top-dose activity change, positive = activation, usual class: activators; 1.3% of 330,000 active; AID 504466; also: % of control where 0% means no effect; nearly all actives have a fitted effect of over 60% in size
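After overnight (16 hr) compound treatment at 37 °C, ELG1-luciferase HEK293T cells were lysed with ONE-Glo; luminescence quantified 30 min later at room temperature.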
KinaseGlo FLuc: counter-screen: inhibitors of Kinase-Glo firefly luciferase | Q27757 | Kinase-Glo luciferase, ATP luminescence, 8 min | Potency, µM (doses to about 38.3 µM), for inactives: top-dose activity change, negative = inhibition, actives largely listed as inhibitors | 0.28% of 200,000 active | AID 1379; also: % is scaled to controls: 0 for no effect and ±100 for the full control effect; nearly all actives have a fitted effect of over 60% in size
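Substrate mix (final 50 mM imidazole pH 7.2, 50 mM KCl, 7 mM MgCl2, 10 uM ATP, 0.01% Tween 20, 0.05% BSA) plus pin-tool compound, then Kinase-Glo detection mix; 8 min ambient, luminescence read.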
SMN2 splice enh: SMN2 splice variant enhancement. HEK293 SMN2-luciferase splicing reporter, luminescence, 30-36 h. Potency, µM (top dose mostly 46.1 µM), inactives show at the top dose activity change, positive = activation, most hits filed as activators. 2.8% of 210,000 active. AID 1458; also: % of control where 0% means no effect; nearly all actives have a fitted effect of over 55% in size
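HEK293 cells carry an SMN2 minigene-luciferase reporter in which exon 7 inclusion puts luciferase in frame. Cells were seeded at 2000 cells/well, attached for 10-12 hours, then exposed to compounds for 30-36 hours at 37C before ONE-Glo luminescence.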
NPC1 promoter act: activates the NPC1 promoter. 2.4% of 320,000 active. Huh7 NPC1 promoter luciferase reporter, 24 h. Potency, µM (highest dose often 9.22 µM), without a hit: top-dose activation, actives largely listed as activators. AID 485313; also: % of control where 0% means no effect; nearly all actives have a fitted effect of over 60% in size
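Stably transfected Huh7 (NPC1 promoter→luciferase), 1500 cells/well in Opti-MEM + 10% FBS, 2 h settle, then compound 24 h at 37 °C. Luminescence after 10 min with Amplite reagent.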
* marks the source's active call; other numbers are inactive results; ? = inconclusive; · = no result shown; [ ] = remark or other dose. Shown are actives, neighbours in structure and some others; about 7.5% of the full set was active somewhere. Calls follow the shape of the dose curve; as a rule, active = well fitted curve in the direction sought with a large enough effect; inconclusive = small, poorly fitted or top-dose-only effect, or another doubt; inactive = no such curve, though single readings can be large; an effect the other way counts as inactive or inconclusive. Potency is read from the fitted curve at half-maximal effect.

SMILES	FLuc counter	Rab9 prom act	ELG1 genotoxic	KinaseGlo FLuc	SMN2 splice enh	NPC1 promoter act
Cc1cc2cc(CCNC(=O)c3cccs3)c(=O)[nH]c2cc1C	13µM*	3.2µM*	?	0%	13µM*	2.8µM*
CCCn1c(SCC(=O)Nc2ccccc2C(=O)NC2CC2)n[nH]c1=O	5%	-4%	1%	·	·	-8%
CCc1cc2c(=O)n(-c3ccccc3)cnc2s1	-10%	6%	7%	8%	7%	-3%
COc1ccc(-c2cc(C(=O)Nc3ccc(C)c(N)c3)c3ccccc3n2)cc1	5.4µM*	15%	5%	·	·	23%
CCn1ncc(/C=N\NC(=O)c2csc3ccccc23)c1C	11µM*	-8%	?	8%	23%	-10%
O=C(Cn1ccc2ccccc2c1=O)NCC(=O)N1CCN(c2ccccc2F)CC1	4%	-2%	1%	·	·	-3%
CC(CCCCCCCCC(=O)O)N(CCO)C(=O)OC(C)(C)C (stereo unspecified)	1%	0%	0%	·	·	-1%
O=c1[nH]c(CSc2nc3ccccc3[nH]2)nc2c1cnn2-c1ccccc1	?	-7%	0%	1%	-18%[1.84 µM]	-7%
Cc1cc(N2CCN(C)CC2)nc2ccc(NC(=O)c3ccc4c(c3)OCO4)cc12	13µM*	?	20%	-4%	·	28%
CC(C)NS(=O)(=O)c1ccc2nc(NC(=O)c3cncc(Br)c3)sc2c1	19µM*	·	·	·	·	·
CCOc1ccc(C(=O)Nc2c(C(=O)Nc3ccccc3OC)oc3ccccc23)cc1OCC	?	·	·	·	9%	·
COc1cccc(-c2cn3c(n2)sc2cc(C(=O)NC4CCCCCC4)ccc23)c1	-15%	·	·	·	·	·
S=C(Nc1ccc(Br)cc1)Nc1ccc2c(c1)OCCO2	12µM*	?	?	·	·	?
C[C@@H]1CN(C(=O)c2cc(COc3cccc(C(F)(F)F)c3)on2)C[C@H](C)O1	0%	0%	-12%	·	·	-1%
COC(=O)[C@@H](C)NC(=O)c1ccc2oc(CCc3ccccc3)nc2c1	21µM*	2.5µM*	?	·	·	4µM*
O=C(COC(=O)c1ccccc1F)Nc1ccc2c(c1)OCCO2	0.48µM*	-4%	5%	·	·	1%
CCN(CC)C(=O)Cn1c(=O)n(CCCCCC(=O)NCc2ccccc2Cl)c(=O)c2sccc21	-6%	·	·	·	1%	·
COC(=O)CCCCCCCCC(=O)Nc1nc2ccccc2s1	-2%	-1%	-2%	-2%	22%	-1%
O=C(N/N=C/c1cccc(NC(=O)c2ccc(Cl)cc2)c1)c1ccc(O)cc1	1.3µM*	4µM*	-2%	·	·	2.5µM*
CC(=O)C[C@H](c1ccc([N+](=O)[O-])cc1)c1c(O)c2ccccc2oc1=O	·	·	·	1%[17.1 µM]	-16%[20.6 µM]	·
O=C(O)/C=C\C=C/c1ccc2c(c1)OCO2	·	·	·	-2%[7.66 µM]	-7%[9.22 µM]	·
Cc1ccsc1/C=C/C(=O)O	0%	1%	1%	3%	16%	-2%
CNCc1ccccc1OCc1ccc(F)cc1	-1%	-4%	-6%	-1%	-23%	-4%
CCN1CCN(S(=O)(=O)c2ccc(OC)c(NC(=O)c3ccccc3)c2)CC1	5%	3%	-1%	·	·	-4%
O=c1ccnc(S/C=C/c2ccccc2)[nH]1	19µM*	16%	13%	-24%	16%	?
SMILES	FLuc counter	Rab9 prom act	ELG1 genotoxic	KinaseGlo FLuc	SMN2 splice enh	NPC1 promoter act
CCCC(=O)c1ccc2c(c1)OCCO2	?	19%	20%	-6%	17%	11%
O=C(Nc1ccccc1C(F)(F)F)N1CCC(CN2CCc3ccccc3C2)CC1	0%	·	·	·	·	·
O=C(Oc1ccccc1C(=O)N1CCOCC1)c1ccc(Br)cc1	5%	-7%	-2%	0%	-20%	-2%
Cc1cc(NC(=O)CSCC(=O)Nc2nc3ccc(F)cc3s2)no1	-17%	-6%	1%	·	·	4%
COc1ccc(C(=O)COc2ccccc2C#N)cc1	?	3.2µM*	?	·	·	2.8µM*
O=C(CN1C(=O)c2ccccc2S1(=O)=O)c1ccc(F)c(F)c1	11µM*	?	-2%	·	·	?
C/C(=N\OCc1cccc(C(=O)O)c1)c1ccc(Cl)cc1	0.095µM*	0.089µM*	?	·	·	?
Brc1ccc(Cn2c(-c3ccc(Br)o3)nc3ccccc32)o1	19µM*	11%	5%	0%	19%	13%
Cc1ccc(C(=O)Nc2ccc(F)cc2)o1	?	26%	13%	-7%	9%	23%
CC(=O)c1cccc(NC(=O)C2C3C=CC(C4CC34)C2C(=O)O)c1 (stereo unspecified)	-1%	-4%	-1%	7%	-2%	6%
O=C(Nc1nnc(S(=O)(=O)N2CCN(c3ccc(F)cc3)CC2)s1)c1ccco1	19µM*	3%	5%	·	·	1%
Cc1cccc(C(=O)Nc2ccccc2C(=O)Nc2ccc(C(=O)O)cc2)c1	6.7µM*	9%	9%	·	·	-3%
O=C(Cc1ccccc1)Nc1nc(=O)c2ccccc2s1	5%	·	4%	-3%	1%	-2%
O=C(Cc1ccccc1)Nc1cc2c(cc1Cl)OCCCO2	17µM*	2.8µM*	?	·	·	3.2µM*
O=C(NC1CCCC1)c1ccc2c(=O)n(Cc3ccccc3)c(SCc3cccc(F)c3)nc2c1	-4%	·	·	·	·	·
Cc1noc(C)c1C(=O)Nc1nnc(-c2ccccc2)s1	15µM*	6%	2%	0%	-22%	5%
COC(=O)c1ccc(-c2nc3cc(Cl)c(N)cc3s2)cc1	0.076µM*	0.89µM*	?	?	1.4µM*	0.71µM*
CCc1ccc(/C=C2/Sc3ccccc3N(CC(=O)NCCCN3CCOCC3)C2=O)cc1	19µM*	-2%	7%	·	·	-1%
COc1cccc(/C=C2/C(=O)NN(c3ccc(C)c(C)c3)C2=O)c1	?	-1%	13%	·	·	3%
C/C(=N/NC(=O)c1ccc(Br)o1)c1cccc(NC(=O)c2ccc(F)cc2)c1	11µM*	3%	-9%	·	·	-3%
Cc1cc(C)nc(SCC(=O)N/N=C/c2cc(C)n(-c3ccccc3C)c2C)n1	17µM*	-1%	-1%	-2%	-14%	0%
Cc1cc(F)ccc1NC(=O)CCS(=O)(=O)c1cc2c(cc1C)NC(=O)CO2	-13%	·	·	·	·	·

Bioassay records as filed in PubChem BioAssay.
